“And” between values parts separate entries of the source, which are not always exact repeats. Equal values may be shown once. Inconclusive results are not listed. Where a call stands in place of a potency, no number is given. The source made the active and inactive calls. The call rests on the fitted dose curve; in most records, active means well fitted inhibition curve with a large enough effect; inconclusive means small, poorly fitted or top-dose-only effect; inactive means flat fitted curve, though single readings scatter. Where a SMILES comes first, the peptide text is derived from it. Bridges are numbered along the chain shown (N, C = ends). [ ]: non-standard residue; d: D form. Hyp = O=C(O)[CH]1C[CH](O)CN1; Phe(ol) = N[CH](CO)Cc1ccccc1; Orn = NCCC[C@H](N)C(=O)O; Iva = CC[C](C)(N)C(=O)O; Aib = CC(C)(N)C(=O)O; Mpa = O=C(O)CCS

In PubChem BioAssay (NCATS) one finds Potency and activity change, negative = cytotoxicity data, which are given here for 39 compounds.
Potency means the concentration at half of the fitted maximal effect.

The experiment is described as follows: P-glycoprotein substrates identified in KB-8-5-11 adenocarcinoma cell line, qHTS therapeutic library screen (AID 1346987). Further: nearly all actives have a fitted effect of over 65% in size. The settings on record: KB-8-5-11 (P-gp overexpressing) viability, CellTiter-Glo, 72 h; series mostly up to 44.5 µM. Summed up: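 Luminescence from CellTiter-Glo, read 5 min after addition, quantified survival of KB-8-5-11 (P-gp-overexpressing) cells exposed to compounds for 72 h. AC50 was derived from concentration-response curves.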
(In general: qHTS replaces the single test concentration by a dilution series.)
Turning to `Cc1ccccc1C(C(=O)NC1CCCCC1)N(C(=O)Cn1cnc2ccccc21)c1cccc(F)c1` (centres undefined), the Potency is 23.1 µM (active).

In the case of `O=C(NCCN1CCC(n2c(=O)[nH]c3ccccc32)CC1)c1cc2cc(F)ccc2[nH]1`, the Potency entry was “inactive”.

Consider `CCC(C)[C@H]1O[C@]2(C=C[C@@H]1C)C[C@@H]1C[C@@H](C/C=C(\C)[C@@H](O[C@H]3C[C@H](OC)[C@@H](O[C@H]4C[C@H](OC)[C@H](NC(C)=O)[C@H](C)O4)[C@H](C)O3)[C@@H](C)/C=C/C=C3\CO[C@@H]4[C@H](O)C(C)=C[C@@H](C(=O)O1)[C@]34O)O2` (some centres undefined), for which the Potency was 5.17 µM (active) and 18.4 µM (active).

Consider `C[C@@H]1C[C@H]2O[C@@]3(O[C@@H]2C(C)(C)O)C(O)[C@@]2(C)C4CCC5C(C)(C)[C@@H](O[C@H]6OC[C@H](O)[C@@H](O)[C@@H]6O)CC[C@@]56C[C@@]46CC[C@]2(C)C13` (some centres undefined), for which the Potency entry is “inactive”.

For `CCC(=O)Oc1ccc2c(c1)CC[C@@H]1[C@@H]2CC[C@]2(C)[C@@H](OC(=O)CC)CC[C@@H]12`, the Potency was 10.3 µM (active).

As to `CNCCN1CCC(c2cc(CN(C)C(=O)c3cccc(Oc4ccccc4)c3)ccn2)CC1`, the Potency result was “inactive”.

Turning to `Cc1cc(N2CCOCC2)ccc1Nc1nc(NC2CCCCC2)c2[nH]cnc2n1`, the Potency was 1.3 µM (active).

On to `CCOc1ccc(C[C@H]2NC(=O)CCSSC[C@@H](C(=O)N3CCC[C@H]3C(=O)N[C@@H](CCCN)C(=O)NCC(N)=O)NC(=O)[C@H](CC(N)=O)NC(=O)[C@H]([C@@H](C)O)NC(=O)[C@H]([C@@H](C)CC)NC2=O)cc1` ([Mpa][dY](Et)ITNCP[Orn]G-NH2; disulfide 1-6), for which the Potency result is “inactive”.

As for `CC[C@H](C)/C=C(C)/C=C/C1=CC2=CC(=O)[C@]3(C)OC(=O)[C@@H](C(C)=O)[C@@H]3C2=CO1`, the Potency result was “inactive”.

As to `Nc1ncnc2c1nc(Cl)n2C1OC2COP(=O)(O)OC2C1O` (centres undefined), the Potency was 1.46 µM (active).

`CN1CCN(c2ccc(OC(F)(F)F)c(Nc3ncc4c(n3)-c3c(c(C(N)=O)nn3CCO)CC4)c2)CC1`: the Potency is 0.517 µM (active).

In the case of `C=C[C@]1(C)C[C@@H](OC(=O)CO)[C@]2(C)[C@H](C)CC[C@]3(CCC(=O)[C@H]32)[C@@H](C)[C@@H]1O`, the Potency entry was “inactive”.

As for `CCOC(=O)[C@H](CCc1ccccc1)N[C@H]1CCCN2CCC[C@@H](C(=O)O)N2C1=O`, the Potency entry was “inactive”.

On to `CCC(C)(NC(=O)C(CCC(N)=O)NC(=O)C1CC(O)CN1C(=O)C(C)(C)NC(=O)C(C)(C)NC(=O)C(CC(C)C)NC(=O)CNC(=O)C(NC(=O)C(C)(C)NC(=O)C(C)(C)NC(=O)C(C)(C)NC(=O)C(Cc1ccccc1)NC(C)=O)C(C)C)C(=O)N1CC(O)CC1C(=O)NC(C)(C)C(=O)NC(CO)Cc1ccccc1` (centres undefined) (Ac-F[Aib][Aib][Aib]VGL[Aib][Aib][Hyp]Q[Iva][Hyp][Aib][Phe(ol)]; configuration not given here), for which the activity change, negative = cytotoxicity was -10.8% [at 9.29 µM] (inactive).

`C=CC(C)(O)CC/C=C(/C)COC(=O)C(C)C1CCC(C)(C=C)O1` (centres undefined): the Potency result is “inactive”.

As for `CC(C)C[C@@H](C(=O)N[C@@H](Cc1ccc(OCc2ccccc2)cc1)C(=O)NC(C)(C)C)N(C)Cc1ccc(C(C)(C)C)cc1`, the Potency entry is “inactive”.

Regarding `C/C(=C(\CCOC(=O)c1ccccc1)SS/C(CCOC(=O)c1ccccc1)=C(/C)N(C=O)Cc1cnc(C)nc1N)N(C=O)Cc1cnc(C)nc1N`, the Potency entry is “inactive”.

`CCCCCCCCCCCCCCCCCC(=O)OCCO`: the Potency result was “inactive”.

Turning to `Cc1ccc(C)c(NC(=O)[C@@H]2CCCN2S(=O)(=O)c2cccc3cccnc23)c1`, the Potency entry is “inactive”.

`C#CCCCn1cc(-c2cccc3c2N[C@H](C)CC(=O)N3)cn1`: the Potency was 1.46 µM (active).

With `O=C[C@H](O)[C@@H](O)[C@H](O)[C@H](O)CO`, the Potency result is “inactive”.

On to `CCC(CC)C(=O)OC12C(OC(=O)C(C)C)C(C)C3(O)C(C=C(CO)CC4(O)C(=O)C(C)=CC43)C1C2(C)C` (centres undefined), for which the Potency result was “inactive”.

With `CCC/C=C/c1cc2c(C=O)c(O)c(CC=C(C)C)cc2o1`, the Potency result is “inactive”.

Consider `COC(=O)c1sccc1S(=O)(=O)Nc1ccc(Nc2ccccc2)cc1OC`, for which the Potency result was “inactive”.

For `C/C=C/C=C/c1cc2c(C=O)c(O)c(CC=C(C)C)cc2o1`, the Potency entry is “inactive”.

In the case of `O=C(NCCCNC(=O)c1ccc[nH]c1=O)c1cc(-c2ccccc2)on1`, the Potency result is “inactive”.

As for `C=CS(=O)(=O)NC1CCN(C(=O)CNc2cc(I)c(Cl)cc2OC)CC1`, the Potency was 14.6 µM (active).

In the case of `CC(=O)O[C@@H]1CC[C@@]2(C)C(CC[C@]3(C)C2[C@H](O)C=C2[C@H]4[C@@H](C)[C@H](C)CC[C@]4(C)CC[C@]23C)[C@@]1(C)C(=O)O` (some centres undefined), the Potency entry was “inactive”.

In the case of `O.O=C([O-])CC([S-])C(=O)[O-].[Au+].[Na+].[Na+]` (centres undefined), the Potency result is “inactive”.

Turning to `Cc1cc(N2CCN(C(=O)Oc3ccc(-c4ccccc4)cn3)CC2)c2ccccc2n1`, the Potency is 14.6 µM (active).

As for `O=C(NC1(c2ccccc2)CC1)c1c(CN2CCC(N3CCCCC3)CC2)c(-c2cccc(C(F)(F)F)c2)nc2cc(Br)ccc12`, the Potency is 23.1 µM (active).

Take `CC1(C)Oc2ncnc(N)c2N=C1c1ccc(C23CCC(CC(=O)O)(CC2)CC3)cc1`: the Potency entry is “inactive”.

On to `CC(C)S(=O)(=O)Nc1ccc(F)c(C(=O)c2c[nH]c3ncc(-c4cccnc4)cc23)c1F`, for which the Potency entry is “inactive”.

For `Nc1c(S(=O)(=O)c2ccccc2)c2nc3ccccc3nc2n1-c1ccc(F)cc1`, the Potency entry was “inactive”.

With `C[C@@H]1O[C@@H](O[C@H]2[C@H](OC(=O)[C@]34CCC(C)(C)C[C@H]3C3=CCC5[C@@]6(C)C[C@H](O)[C@H](O[C@@H]7O[C@H](CO)[C@@H](O)[C@H](O)[C@H]7O)[C@](CO)(C(=O)O)C6CC[C@@]5(C)[C@]3(C)C[C@H]4O)OC[C@H](O)[C@@H]2O)[C@H](O)[C@H](O)[C@H]1O[C@@H]1OC[C@@H](O)[C@H](O[C@@H]2OC[C@](O)(CO)[C@H]2O)[C@H]1O` (some centres undefined), the Potency was 2.45 µM (active).

In the case of `CC1=C(C(=O)OC2CCCCC2)C(c2ccc([N+](=O)[O-])cc2)C2=C(CC(C)(C)CC2=O)N1` (centres undefined), the Potency entry is “inactive”.

In the case of `COc1ccc(C2NC(=S)N3C(c4ccc(OC)c(OC)c4)NC(=S)N23)cc1OC` (centres undefined), the Potency entry was “inactive”.

For the compound `CCOc1ccc(Cc2nc(-c3c(C)nc4ccccn34)cs2)cc1`, the Potency was 0.0184 µM (active).

For the compound `NC(N)=NC(=O)c1cnn(-c2cccc3ncccc23)c1C1CC1`, the Potency result is “inactive”.
